# From PubChem BioAssay AID1159580 (chemical genetic matrix, 2015)
# Out of some 5,500 compounds screened, about 2,000 (36%) were called active. Another 18% or so got no clear call; they are omitted. The list shows a part of the results. A number with no mark means an inactive call. Rule as the data show it: active = normalized growth mostly below about 0.91 (no sharp cut-off); inconclusive = no clear call, values can overlap the other calls; inactive = mostly above about 0.92.
# Test: chemical genetic growth profiling, strain panel (AID 1159580);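 also: tested at 20 µM; growth read once vehicle control cultures reached saturation at 30 °C; 1 = growth at the plate median or of vehicle wells; lower values mean less growth of the strain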
# Conditions: growth OD
# [1] = S. cerevisiae deletion strains, locus YJR075W, strain HOC1, active compounds read low
# [2] = S. cerevisiae deletion strains, locus YMR263W, strain SAP30, active compounds read low
# [3] = S. cerevisiae deletion strains, locus YMR307W, strain GAS1, active compounds read low
# [4] = S. cerevisiae deletion strains, locus YNL153C, strain GIM3, active compounds read low
# [5] = S. cerevisiae deletion strains, locus YPL241C, strain CIN2, active compounds read low
# [6] = S. cerevisiae deletion strains, locus YAL013W, strain DEP1, active compounds read low
# [7] = S. cerevisiae deletion strains, locus YBR229C, strain ROT2, active compounds read low
# [8] = S. cerevisiae deletion strains, locus YDL101C, strain DUN1, active compounds read low
# [9] = S. cerevisiae deletion strains, locus YDR150W, strain NUM1, active compounds read low
# [10] = S. cerevisiae deletion strains, locus YEL061C, strain CIN8, active compounds read low
# [11] = S. cerevisiae deletion strains, locus YGR078C, strain PAC10, active compounds read low
# [12] = S. cerevisiae deletion strains, locus YHR030C, strain SLT2, active compounds read low
# [13] = S. cerevisiae deletion strains, locus YHR087W, strain rtc3, active compounds read low
# [14] = S. cerevisiae deletion strains, locus YJR043C, strain POL32, active compounds read low
# [15] = S. cerevisiae deletion strains, locus YLR039C, strain RIC1, active compounds read low
# [16] = S. cerevisiae deletion strains, locus YLR058C, strain SHM2 (second series), active compounds read low
# [17] = S. cerevisiae deletion strains, locus YLR085C, strain ARP6, active compounds read low
# [18] = S. cerevisiae deletion strains, locus YLR262C, strain YPT6, active compounds read low
# [19] = S. cerevisiae deletion strains, locus YML094W, strain GIM5, active compounds read low
# [20] = S. cerevisiae deletion strains, locus YMR219W, strain ESC1, active compounds read low
# [21] = S. cerevisiae deletion strains, locus YNL298W, strain CLA4 (second series), active compounds read low
# [22] = S. cerevisiae deletion strains, locus YNL322C, strain KRE1, active compounds read low
# [23] = S. cerevisiae deletion strains, locus YNR030W, strain Alg12, active compounds read low
# [24] = S. cerevisiae deletion strains, locus YPL055C, strain LGE1, active compounds read low
# [25] = S. cerevisiae deletion strains, locus YPR135W, strain CTF4, active compounds read low
# [26] = S. cerevisiae strains, strain wild type, active compounds read low
structure (smiles),measurement,setting,value
COc1ccccc1N1CCN(CCN(C(=O)C2CCCCC2)c2ccccn2)CC1,normalized growth,"S. cerevisiae deletion strains, locus YAL040C, strain CLN3, active compounds read low",0.99
same,normalized growth,"S. cerevisiae deletion strains, locus YCL061C, strain MRC1 (second series), active compounds read low",1.01
same,normalized growth,"S. cerevisiae deletion strains, locus YDR363W, strain ESC2, active compounds read low",1.01
same,normalized growth,"S. cerevisiae deletion strains, locus YER002W, strain NOP16, active compounds read low",1.01
same,normalized growth,[1],1.01
same,normalized growth,[2],0.997
same,normalized growth,[3],0.993
same,normalized growth,"S. cerevisiae deletion strains, locus YNL128W, strain TEP1, active compounds read low",1.01
same,normalized growth,[4],1.01
same,normalized growth,"S. cerevisiae deletion strains, locus YNL175C, strain NOP13, active compounds read low",0.999
same,normalized growth,"S. cerevisiae deletion strains, locus YNL197C, strain WHI3, active compounds read low",1
same,normalized growth,"S. cerevisiae deletion strains, locus YNL224C, strain SQS1, active compounds read low",1
same,normalized growth,"S. cerevisiae deletion strains, locus YOR083W, strain WHI5 (second series), active compounds read low",1.05
same,normalized growth,[5],1.01
COc1ccccc1N1CCN(C(=O)c2cccs2)CC1,normalized growth,[6],0.998
same,normalized growth,[7],1.01
same,normalized growth,[8],0.991
same,normalized growth,"S. cerevisiae deletion strains, locus YDL134C, strain PPH21, active compounds read low",0.959
same,normalized growth,[9],1.04
same,normalized growth,[10],1.01
same,normalized growth,[11],1
same,normalized growth,"S. cerevisiae deletion strains, locus YGR229C, strain SMI1, active compounds read low",0.993
same,normalized growth,[12],0.963
same,normalized growth,[13],0.985
same,normalized growth,[14],1.01
same,normalized growth,[1],1.03
same,normalized growth,"S. cerevisiae deletion strains, locus YKL190W, strain CNB1, active compounds read low",0.99
same,normalized growth,[15],1.01
same,normalized growth,[16],0.984
same,normalized growth,[17],0.889
same,normalized growth,[18],1.13
same,normalized growth,[19],0.972
same,normalized growth,[20],0.988
same,normalized growth,[2],1.02
same,normalized growth,[3],0.849
same,normalized growth,[4],1.04
same,normalized growth,[21],0.981
same,normalized growth,[22],0.993
same,normalized growth,[23],0.957
same,normalized growth,[24],0.99
same,normalized growth,[5],0.957
same,normalized growth,[25],1.1
same,normalized growth,[26],0.993
COc1ccccc1N1CCN(C(=O)Nc2cc(Cl)cc(Cl)c2)CC1,normalized growth,[6],0.934
same,normalized growth,[7],0.988
same,normalized growth,"S. cerevisiae deletion strains, locus YCL061C, strain MRC1, active compounds read low",0.927
same,normalized growth,[8],0.967
same,normalized growth,[9],0.854
same,normalized growth,[10],0.914
same,normalized growth,[11],0.965
same,normalized growth,[12],0.434 (active)
same,normalized growth,[13],0.97
same,normalized growth,[14],0.971
same,normalized growth,[1],0.986
same,normalized growth,[15],1.09
same,normalized growth,[16],1
same,normalized growth,[17],0.511 (active)
same,normalized growth,[18],1.05
same,normalized growth,[19],0.823 (active)
same,normalized growth,[20],1
same,normalized growth,[2],0.937
same,normalized growth,[4],0.975
same,normalized growth,[21],0.715 (active)
same,normalized growth,[22],0.984
same,normalized growth,[23],0.877 (active)
same,normalized growth,"S. cerevisiae deletion strains, locus YOL006C, strain TOP1, active compounds read low",0.857
same,normalized growth,[24],0.761 (active)
same,normalized growth,[5],0.716 (active)
same,normalized growth,[25],0.667
same,normalized growth,[26],0.922
